The test system of one assay is PC26. Kind of assay: qHTS profiling for inhibitors of Plasmodium falciparum proliferation (AID 504749). Also: potency is read from the fitted curve at half-maximal effect. The following applies: P. falciparum in erythrocytes, SYBR Green DNA, 72 h; series mostly up to 28.7 µM. The essentials: (§1)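 Each compound contacts P. falciparum-infected red blood cells for 72 h at 37 C; lysis buffer (Tris, EDTA, saponin, Triton X, SYBR Green I) is added and fluorescence measured next morning; values normalized to controls.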

The subject of the next assay is PC49. The assay is described as above. The following applies: P. falciparum in erythrocytes, SYBR Green DNA, 72 h; series mostly up to 28.7 µM. The essentials: as §1
Another assay relates to SC27B. The description is as above. As to conditions: P. falciparum in erythrocytes, SYBR Green DNA, 72 h; series mostly up to 28.7 µM. The essentials: as §1
For the next assay, the system named is TAB109. The description is as above. As to conditions: P. falciparum in erythrocytes, SYBR Green DNA, 72 h; series mostly up to 28.7 µM. The essentials: as §1
The subject of the next assay is TAB113. The assay is described as above. As to conditions: P. falciparum in erythrocytes, SYBR Green DNA, 72 h; series mostly up to 28.7 µM. The essentials:
as §1

The test system of a further assay is TAB165. The assay is described as above. As to conditions: P. falciparum in erythrocytes, SYBR Green DNA, 72 h; series mostly up to 28.7 µM. The method, boiled down: as §1
A further assay concerns W2. The description is as above. As to conditions: P. falciparum in erythrocytes, SYBR Green DNA, 72 h; series mostly up to 28.7 µM. The essentials:
as §1

Another assay relates to CRL-7250. As to the kind of experiment: Cytotoxic Profiling of Annotated Libraries Using Quantitative High-Throughput Screening (AID 1296008). As to max response: % is scaled to controls: 0 for no effect and ±100 for the full control effect. As to conditions: Five cell lines viability, CellTiter-Glo ATP luminescence, 48-72 h; active compounds read low. The essentials: (§2)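 Cells exposed to compounds for 48 or 72 hr at 37 degrees Celsius. Viability read as ATP-coupled luminescence with CellTiter-Glo after 10 min at room temperature.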

For a further assay, the system named is HEK293. Described as above. The following applies: Five cell lines viability, CellTiter-Glo ATP luminescence, 48-72 h; active compounds read low. The method, boiled down:
as §2

The subject of assay [1] is HaCat. The description is as above. The following applies: Five cell lines viability, CellTiter-Glo ATP luminescence, 48-72 h; active compounds read low. The method, boiled down: as §2
Assay [2] deals with NIH3T3. The description is as above. The following applies: Five cell lines viability, CellTiter-Glo ATP luminescence, 48-72 h; active compounds read low. The essentials: as §2
For assay [3], the system named is HACAT. As to the kind of experiment: qHTS assay to identify novel small-molecules to repurpose for Merkel cell carcinoma treatment (AID 1296009). The following applies: MCC and control cell lines, CellTiter-Glo viability, 72 h; at 44.8 µM (top of the series) unless noted. The essentials: (§3)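 Dose-response viability screen; 72 hr exposure at 37 degree celsius; CellTiter-Glo added, 10 min room temperature, luminescence read; RLUs scaled between no-cell and DMSO wells.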

In the next assay the test system is MCC-13. Described as above. As to conditions: MCC and control cell lines, CellTiter-Glo viability, 72 h; series mostly up to 46 µM. The method, boiled down: as §3
Another assay deals with MCC-26. The assay is described as above. As to conditions: MCC and control cell lines, CellTiter-Glo viability, 72 h; series mostly up to 46 µM. The essentials: as §3
Another assay concerns MKL-1. The assay is described as above. The following applies: MCC and control cell lines, CellTiter-Glo viability, 72 h; series mostly up to 46 µM. The essentials: as §3
The next assay concerns MKL-2. The description is as above. As to conditions: MCC and control cell lines, CellTiter-Glo viability, 72 h; series mostly up to 46 µM. The essentials:
as §3

The next assay has as its system UISO. Described as above. As to conditions: MCC and control cell lines, CellTiter-Glo viability, 72 h; series mostly up to 46 µM. The essentials:
as §3

The next assay concerns HEK293T. Described as above. The following applies: MCC and control cell lines, CellTiter-Glo viability, 72 h; at 44.8 µM (top of the series) unless noted. The essentials:
as §3

Assay [4] has as its system NIH3T3. The description is as above. The following applies: MCC and control cell lines, CellTiter-Glo viability, 72 h; at 44.8 µM (top of the series) unless noted. The essentials:
as §3

Results filed as inconclusive are left out. Unmarked numbers belong to inactive results. Activity calls are given as the source filed them. Calls follow the shape of the dose curve; as a rule, active = well fitted inhibition curve with a large enough effect; inconclusive = small, poorly fitted or top-dose-only effect; inactive = flat fitted curve, though single readings scatter.
Also: nearly all actives have a fitted effect of over 60% in size.

With `O=c1[nH]c(=O)c2ccccc2o1`, the Potency entry in the assay with PC26, with PC49, in the assay on SC27B, with TAB109, with TAB113 and in the assay on TAB165 was “inactive” in each case. For the same molecule, in the assay on W2, the Potency entry was “inactive”. Further, the outcome in the assay on CRL-7250, with HaCat [1], in the assay on HACAT [3], in the assay with MCC-13, in the assay on MCC-26 and with MKL-1 was inactive. In addition, the molecule was classed as inactive in the assay on MKL-2 and with UISO. Moreover, the max response is 1.22% in the assay with HEK293 and -16.8% with NIH3T3 [2].

With `Cc1ccsc1C(=CCCN1CCC[C@@H](C(=O)O)C1)c1sccc1C`, the Potency result with PC26, with PC49, in the assay with SC27B, in the assay on TAB109, with TAB113 and with TAB165 was “inactive” throughout. Further, the Potency entry in the assay with W2 was “inactive”. Also, the results for the max response in the assay on CRL-7250, in the assay on HaCat [1] and in the assay with NIH3T3 [2] were -7.41%, 3.8% and -5%, respectively. The call with HEK293, with HEK293T, in the assay on MCC-13, in the assay on MCC-26, in the assay on MKL-1 and in the assay on MKL-2 was inactive. Besides, the result in the assay with UISO was inactive.

Take `CC(=O)N1C[C@H](O)C[C@H]1C(=O)O`: the call in the assay with CRL-7250, in the assay with NIH3T3 [2], in the assay on MCC-13, with MCC-26, in the assay with MKL-1 and with MKL-2 was inactive. The molecule was classed as inactive with NIH3T3 [4] and in the assay on UISO. Further, the max response in the assay with HEK293 is 1.84%; in the assay with HaCat [1] it was 4.9%.

For `CN1C[C@@H]2C[C@H]1CN2c1cc2c(cc1F)c(=O)c(C(=O)O)cn2C1CC1`, the Potency result in the assay on PC49 and in the assay on TAB113 was “inactive” in each case. In the assay on W2, the Potency is 0.953 µM (active). Further, the max response was 2.35% in the assay on CRL-7250, -22.9% in the assay with HEK293 and -10.1% in the assay with NIH3T3 [2]. The molecule was called inactive with HaCat [1], in the assay with MCC-13, with MCC-26, in the assay on MKL-1, in the assay on MKL-2 and in the assay on UISO. Besides, the outcome in the assay on HACAT [3] was “inactive [at 17.4 µM]”.

In the case of `O=C(NCN1CCOCC1)c1cnccn1`, the Potency entry in the assay with PC26, in the assay on PC49, with SC27B, in the assay on TAB109, in the assay with TAB113 and in the assay on TAB165 was “inactive” in each case. In addition, the Potency entry in the assay on W2 was “inactive”. Further, the figures for the max response with CRL-7250, in the assay with HEK293 and in the assay on NIH3T3 [2] were 3.76%, 3.79% and -0.98%, respectively. Besides, the molecule was called inactive in the assay on HaCat [1], in the assay with HACAT [3], in the assay with MCC-13, in the assay on MKL-1, in the assay with MKL-2 and with UISO.

As to `C[C@]1(Cn2ccnn2)[C@H](C(=O)O)N2C(=O)C[C@H]2S1(=O)=O`, the max response is -1.81% with CRL-7250, -19.5% in the assay on HaCat [1] and -0.883% in the assay with NIH3T3 [2]. Also, the call in the assay with HEK293, in the assay with HEK293T, in the assay with MCC-13, in the assay with MCC-26, in the assay on MKL-1 and in the assay with MKL-2 was inactive. In addition, the call with UISO was inactive.

With `CC(C(=O)O)c1ccc2c(c1)Cc1cccnc1O2` (configuration not stated), the Potency entry in the assay on PC26, in the assay on PC49, in the assay with SC27B, in the assay on TAB109, in the assay with TAB113 and with TAB165 was “inactive” in each case. In addition, the Potency result in the assay with W2 is “inactive”. For the same molecule, the max response in the assay on CRL-7250 is -6.8%; in the assay on HaCat [1], -5.6%; in the assay on NIH3T3 [2], -7.1%. Moreover, the molecule was classed as inactive with HEK293, in the assay on HEK293T, in the assay on MCC-13, in the assay on MCC-26, with MKL-1 and in the assay on MKL-2. Further, the molecule was classed as inactive in the assay on UISO.

Consider `CC(=O)Oc1cccc(O)c1`, for which the Potency result in the assay with PC26, in the assay with PC49, in the assay on SC27B, in the assay with TAB109, in the assay with TAB113 and in the assay on TAB165 was “inactive” in each case. In the assay on W2, the Potency result was “inactive”. Besides, the max response with CRL-7250 is 2.6%; in the assay with HEK293, 2.67%. The molecule was classed as inactive in the assay on HaCat [1], with NIH3T3 [2], in the assay on HACAT [3], with MCC-13, with MCC-26 and in the assay on MKL-1. In addition, the molecule was called inactive in the assay with MKL-2, in the assay with NIH3T3 [4] and in the assay on UISO.

In the case of `CC(=O)Oc1cccc(C)c1`, the Potency result in the assay on PC26, in the assay with PC49, in the assay with SC27B, in the assay with TAB109, in the assay on TAB113 and in the assay with TAB165 was “inactive” each time. In the assay with W2, the Potency entry is “inactive”. Also, the figures for the max response in the assay on CRL-7250, in the assay with HEK293 and in the assay with NIH3T3 [2] were 2.1%, -2.07% and -2.31%, respectively. Besides, the call with HaCat [1], in the assay on HACAT [3], in the assay on MCC-13, in the assay with MCC-26, in the assay on MKL-1 and with MKL-2 was inactive. Further, the molecule was classed as inactive in the assay on UISO.

For the molecule `O=C(c1ccccc1)C(O)c1ccccc1` (configuration not stated), the Potency result in the assay on PC26, in the assay with SC27B, in the assay with TAB109, with TAB113 and in the assay on TAB165 was “inactive” in each case. For the same molecule, the max response in the assay with CRL-7250 is -6.36%; in the assay with HEK293, -4.36%; with HaCat [1], -0.758%. Moreover, the call in the assay on NIH3T3 [2], with MCC-13, in the assay on MCC-26, with MKL-1, in the assay with MKL-2 and in the assay on NIH3T3 [4] was inactive. Moreover, the call in the assay with UISO was inactive.

Regarding `CCCC(O)C(CC)CO` (configuration not stated), the Potency result with PC26, with PC49, in the assay with SC27B, with TAB109, with TAB113 and with TAB165 was “inactive” each time. Besides, in the assay on W2, the Potency result is “inactive”. The results for the max response in the assay on CRL-7250, in the assay with HEK293 and in the assay on HaCat [1] were -3.08%, -1.45% and -9.38%, respectively. Moreover, the molecule was classed as inactive with NIH3T3 [2], in the assay with MCC-13, with MCC-26, with MKL-1, in the assay on MKL-2 and with NIH3T3 [4]. Besides, the result in the assay on UISO was inactive.

In the case of `NC(=O)NC1NC(=O)NC1=O` (configuration not stated), the outcome with CRL-7250, in the assay on HaCat [1], in the assay with NIH3T3 [2], with HACAT [3], in the assay on MCC-13 and in the assay with MCC-26 was inactive. For the same molecule, the outcome with MKL-1, with MKL-2, in the assay with NIH3T3 [4] and in the assay on UISO was inactive. Also, the max response with HEK293 was -3.84%.

`CC1(c2ccccc2)OC(C(=O)O)=CC1=O` (configuration not stated): the values for the max response in the assay on CRL-7250, in the assay on HEK293 and with NIH3T3 [2] were -0.824%, 1.9% and -3.39%, respectively. Also, the call with HaCat [1], in the assay on HACAT [3], in the assay with MCC-13, in the assay on MKL-1, with MKL-2 and with UISO was inactive.

The values are drawn from PubChem BioAssay (NCATS).
